# From PubChem BioAssay (Tox21)
# Records with an inconclusive call do not appear. Entries that show only a call come without a potency. Calls of active or inactive are those of the source. Unless noted, calls come from the whole dose curve; as a rule, active = well fitted curve in the direction sought with a large enough effect in the repeat runs; inconclusive = weak or mixed curves; inactive = no such curve, though single readings can be large; an effect the other way counts as inactive or inconclusive.
# Assays:
# [1] = qHTS assay for small molecule agonists of the p53 signaling pathway - cell viability (AID 651633; calls by dose curve; note: nearly all actives have a fitted effect of over 30% in size; note: potency is the fitted concentration of half-maximal effect)
# Outline: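 p53RE-bla cells were treated with compound for 16 hours at 37 C. Cytotoxicity was then measured as CellTiter-Glo luminescence after 30 min at room temperature.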
# [2] = qHTS assay for small molecule disruptors of the mitochondrial membrane potential - cell viability (AID 720634; calls by dose curve;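 note: human HepG2 liver cancer cells; nearly all actives have a fitted effect of over 20% in size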)
# Outline: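 Measuring cytotoxicity alongside mitochondrial potential, the screen quantified ATP by luminescence in HepG2 cells after 1 hr compound incubation and a 30 min room-temperature CellTiter-Glo step.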
# [3] = qHTS assay to test for compound auto fluorescence at 590 nm (red) in HepG2 cells (AID 720674)
# Outline: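 Fluorescence at 590 nm emission following 540 nm excitation was recorded from HepG2 wells one hour after compound transfer, with DMSO-only wells as vehicle and Rose Bengal sodium equivalency as the scale.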
# [4] = qHTS assay to test for compound auto fluorescence at 535 nm (green) in HepG2 cells (AID 720675)
# [5] = qHTS assay to test for compound auto fluorescence at 460 nm (blue) in HEK293 cells (AID 720678)
# Outline: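 Cells were seeded and left to adhere for 4-5 hr at 37C. Compounds were then pin-transferred. After an overnight incubation at 37C under 5% CO2, intrinsic fluorescence at 405/460 nm was measured and referenced to triamterene.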
# [6] = qHTS assay to test for compound auto fluorescence at 590 nm (red) in HEK293 cells (AID 720679)
# Outline: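 Each well held 2,000 HEK293 cells in medium containing 10% dialyzed FBS. Following 4-5 hr attachment at 37C, 23 nL test compound or DMSO was added; plates sat overnight, and red fluorescence (540/590nm) was recorded.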
# [7] = qHTS assay to test for compound auto fluorescence at 535 nm (green) in HEK293 cells (AID 720680)
# [8] = qHTS assay to test for compound auto fluorescence at 460 nm (blue) in HEK293 cell free culture (AID 720681)
# Outline: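 Compounds were added to cell-free DMEM with 10% FBS and fluorescence read directly. The blue channel used 405 nm excitation and 460 nm emission, with triamterene as the reference fluorophore.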
# [9] = qHTS assay to test for compound auto fluorescence at 535 nm (green) in HEK293 cell free culture (AID 720682)
# Outline: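 Each library compound, or DMSO control, is added by pintool to medium alone, comprising DMEM and 10% FBS. Emission at 535 nm following 485 nm excitation is quantified against fluorescein.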
# [10] = qHTS assay to test for compound auto fluorescence at 590 nm (red) in HEK293 cell free culture (AID 720683)
# Outline: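 Cell-free wells of DMEM with 10% FBS received compound, and intrinsic fluorescence was read at excitation/emission 540/590 nm. Values expressed as equivalence to Rose Bengal sodium.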
# [11] = qHTS assay to test for compound auto fluorescence at 460 nm (blue) in HepG2 cell free culture (AID 720685)
# Outline: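 Compound (23 nL) or DMSO pinned into cell-free MEM with 10% FBS; blue fluorescence read at 405/460 nm excitation/emission, expressed as auto-fluorescence equivalency to triamterene.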
# [12] = qHTS assay to test for compound auto fluorescence at 535 nm (green) in HepG2 cell free culture (AID 720686)
# [13] = qHTS assay to test for compound auto fluorescence at 460 nm (blue) in HepG2 cells (AID 720687)
# Outline: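 HepG2 cells in MEM with 10% FBS, attached overnight at 37 C, were exposed to compound or DMSO for 1 hr at 37 C, 5% CO2. Blue fluorescence was read at 405/460 nm, with triamterene as reference fluorophore.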
# [14] = qHTS assay for small molecules that induce genotoxicity in human embryonic kidney cells expressing luciferase-tagged ATAD5 - cell viability (AID 651634; calls by dose curve; note: nearly all actives have a fitted effect of over 25% in size; note: potency is the fitted concentration of half-maximal effect)
# Outline: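 Seeding of 2,000 HEK293T ATAD5-luciferase cells per well preceded pin-tool compound transfer. Plates sat 15.5 hr at 37C under 5% CO2, then fluorescence was read after 30 min with CellTiter-Fluor.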
# [15] = qHTS assay to test for compound auto fluorescence at 590 nm (red) in HepG2 cell free culture (AID 720684)
# Outline: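 Compound was pinned into wells holding MEM with 10% FBS and no cells, and red fluorescence was read at Ex/Em 540/590 nm. Signal is expressed as auto fluorescence equivalency relative to Rose Bengal sodium.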
# [16] = molecular target: Glucocorticoid receptor (Homo sapiens) (UniProt P04150); assay: qHTS assay to identify small molecule agonists of the glucocorticoid receptor (GR) signaling pathway (AID 720691; active = well fitted activation curve with a large enough effect in the signal ratio in the repeat runs, not every such curve was filed as active; the % refers to the signal ratio); settings: GR-bla HeLa, beta-lactamase reporter ratio, 18 h; activation: at 62.4 µM (top of the series)
# Glucocorticoid receptor (Homo sapiens), sequence (P04150 whole entry, looked up): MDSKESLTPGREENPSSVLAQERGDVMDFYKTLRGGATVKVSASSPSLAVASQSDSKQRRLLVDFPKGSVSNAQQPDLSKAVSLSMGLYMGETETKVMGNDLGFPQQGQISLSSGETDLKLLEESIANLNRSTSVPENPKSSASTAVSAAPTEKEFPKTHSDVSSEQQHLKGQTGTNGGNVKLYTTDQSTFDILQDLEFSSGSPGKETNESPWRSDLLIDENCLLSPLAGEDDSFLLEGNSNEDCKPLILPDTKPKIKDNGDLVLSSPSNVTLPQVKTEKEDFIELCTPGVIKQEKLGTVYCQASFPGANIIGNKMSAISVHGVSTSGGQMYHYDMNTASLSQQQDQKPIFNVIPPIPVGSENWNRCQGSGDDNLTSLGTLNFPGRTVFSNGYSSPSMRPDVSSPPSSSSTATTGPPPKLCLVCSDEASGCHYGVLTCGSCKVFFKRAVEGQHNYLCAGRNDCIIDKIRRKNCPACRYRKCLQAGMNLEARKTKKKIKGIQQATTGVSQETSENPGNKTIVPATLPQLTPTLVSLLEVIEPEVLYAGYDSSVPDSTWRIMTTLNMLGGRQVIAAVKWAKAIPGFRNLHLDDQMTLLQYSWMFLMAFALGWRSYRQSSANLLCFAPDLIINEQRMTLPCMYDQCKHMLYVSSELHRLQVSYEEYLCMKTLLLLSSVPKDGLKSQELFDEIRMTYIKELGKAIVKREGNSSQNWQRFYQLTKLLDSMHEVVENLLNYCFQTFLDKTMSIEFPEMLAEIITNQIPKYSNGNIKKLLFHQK
# Outline: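 Reporter read-out: fluorescence intensity following 2 h room-temperature LiveBLAzer B/G FRET substrate loading. Prior step: GR-bla HeLa cells held 4 h, then treated 18 h at 37 C.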
# [17] = qHTS assay for small molecule disruptors of the mitochondrial membrane potential (AID 720635); note: potency is the fitted concentration of half-maximal effect
# Outline: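 HepG2 cells exposed to compound 1 hr at 37C, then Mito-MPS dye 30 min. Ratio read of aggregate (540/590 nm) versus monomer (490/535 nm) fluorescence.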
# [18] = molecular target: Glucocorticoid receptor (Homo sapiens) (UniProt P04150); assay: qHTS assay to identify small molecule antagonists of the glucocorticoid receptor (GR) signaling pathway (AID 720692; active = well fitted inhibition curve with a large enough effect in the signal ratio in the repeat runs, not every such curve was filed as active; the % refers to the signal ratio; note: potency is the fitted concentration of half-maximal effect)
# Outline: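 Dexamethasone (5 nM final) stimulated a stably integrated GRE-beta-lactamase reporter in HeLa cells during 18 h co-incubation with compounds; signal was quantified as fluorescence intensity of B/G FRET substrate after 2 h.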
SMILES,Potency [1],Potency [2],Potency [3],Potency [4],Potency [5],Potency [6],Potency [7],Potency [8],Potency [9],Potency [10],outcome [11],Potency [12],outcome [13],Potency [14],Potency [15],Potency [16],Potency [17],Potency [18]
CO[C@H]1C=CO[C@@]2(C)Oc3c(C)c(O)c4c(O)c(c5c(nc6cc(C)ccn65)c4c3C2=O)NC(=O)/C(C)=C\C=C[C@H](C)[C@H](O)[C@@H](C)[C@@H](O)[C@@H](C)[C@H](OC(C)=O)[C@@H]1C,inactive,inactive,inactive,inactive,inactive,inactive,inactive,inactive,inactive,inactive,inactive,inactive,inactive,,,,,
CC1(C)S[C@@H]2[C@H](NC(=O)C3(N)CCCCC3)C(=O)N2[C@H]1C(=O)O,,inactive,inactive,inactive,inactive,inactive,inactive,inactive,inactive,inactive,inactive,inactive,inactive,inactive,inactive,inactive,,
CCCCCCCCCCCCCCCC(=O)OC[C@@H](O)[C@H]1OC[C@H](O)[C@H]1O,,inactive,inactive,inactive,inactive,inactive,inactive,inactive,inactive,inactive,inactive,inactive,inactive,inactive,inactive,inactive,inactive,
CC(=O)[C@@]1(O)CC[C@H]2[C@@H]3C=C(Cl)C4=CC(=O)CC[C@]4(C)[C@H]3CC[C@@]21C,,inactive,inactive,inactive,inactive,inactive,inactive,inactive,inactive,inactive,inactive,inactive,inactive,inactive,,,,
CCN(CC)CCOc1ccc(-c2nc3cc(Cl)ccc3s2)cc1,,inactive,inactive,inactive,inactive,inactive,inactive,inactive,inactive,inactive,inactive,inactive,inactive,inactive,inactive,inactive,,
COc1ccc(C[C@H](C)NC[C@@H](O)c2ccc(O)c(NC=O)c2)cc1,,inactive,inactive,,inactive,inactive,inactive,inactive,inactive,inactive,inactive,inactive,inactive,,inactive,inactive,,
CN[C@H]1CCc2cc(OC)c(OC)c(OC)c2-c2ccc(OC)c(=O)cc21,inactive,inactive,inactive,inactive,inactive,inactive,inactive,inactive,inactive,inactive,inactive,inactive,inactive,,inactive,inactive,,
C#C[C@]1(O)CC[C@H]2[C@@H]3CCC4=C/C(=N/O)CC[C@@H]4[C@H]3CC[C@@]21CC,inactive,inactive,inactive,inactive,inactive,inactive,,inactive,inactive,inactive,inactive,inactive,inactive,,,,10.6 µM (active),
CCCCC[C@H](O)/C=C/[C@H]1[C@H](O)CC(=O)[C@@H]1CCCCCCC(=O)O,,inactive,inactive,inactive,inactive,inactive,inactive,inactive,inactive,inactive,inactive,inactive,inactive,inactive,inactive,,,
NC(=O)OC[C@@H]1[C@H](NC(=O)/C(=N\OCC(=O)O)c2csc(N)n2)C(=O)N1S(=O)(=O)O,inactive,inactive,inactive,,inactive,inactive,inactive,inactive,inactive,inactive,inactive,inactive,inactive,,inactive,inactive,inactive,inactive
CCCOc1cc(N)ccc1C(=O)OCCN(CC)CC,,inactive,inactive,inactive,inactive,inactive,inactive,inactive,inactive,inactive,inactive,inactive,inactive,inactive,inactive,,,inactive
CCC(=O)O[C@H]1CC[C@H]2[C@@H]3CCc4cc(O)ccc4[C@H]3CC[C@]12C,,,inactive,inactive,inactive,inactive,inactive,inactive,inactive,inactive,inactive,inactive,inactive,inactive,inactive,,11.9 µM (active),
CCCCC/C=C\CCC(=O)N[C@H]1[C@H](Oc2c3cc4cc2Oc2ccc(cc2Cl)[C@@H](O[C@@H]2O[C@H](CO)[C@@H](O)[C@H](O)[C@H]2NC(C)=O)[C@@H]2NC(=O)[C@H](NC(=O)[C@@H]4NC(=O)[C@H]4NC(=O)[C@@H](Cc5ccc(c(Cl)c5)O3)NC(=O)[C@H](N)c3ccc(O)c(c3)Oc3cc(O)cc4c3)c3ccc(O)c(c3)-c3c(O[C@H]4O[C@H](CO)[C@@H](O)[C@H](O)[C@@H]4O)cc(O)cc3[C@@H](C(=O)O)NC2=O)O[C@H](CO)[C@@H](O)[C@@H]1O,inactive,inactive,inactive,inactive,inactive,inactive,inactive,inactive,inactive,inactive,inactive,inactive,inactive,inactive,inactive,inactive,,inactive
CO[C@H]1C[C@@H]2CC[C@@H](C)[C@@](O)(O2)C(=O)C(=O)N2CCCC[C@H]2C(=O)O[C@H]([C@H](C)C[C@@H]2CC[C@@H](OCCO)[C@H](OC)C2)CC(=O)[C@H](C)/C=C(\C)[C@@H](O)[C@@H](OC)C(=O)[C@H](C)C[C@H](C)/C=C/C=C/C=C/1C,21.1 µM (active),,inactive,inactive,inactive,inactive,inactive,inactive,inactive,inactive,,inactive,inactive,29.8 µM (active),inactive,inactive,21.1 µM (active),7.56 µM (active)
